# ABHD5-PLIN5 inh = ABHD5-PLIN5 protein interaction inhibition; hit rate 0.78% among 360,000; AID 602281; Split G. princeps luciferase complementation, luminescence, 4 h; inhibition, % at 4 µM; Q00G26+Q8WTS1;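 active = inhibition above the mean inhibition across every tested compound plus 3 SD, cut at about 22% in these data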
# TLR4-MyD88 BLA = TLR4-MyD88 interaction inhibition in cells | O00206+Q99836 | hit rate 0.18% among 200,000 | HeLa CL3-4 TLR4/MyD88 BLA complementation, FRET ratio | inhibition, % at 8.4 µM; in the data active = inhibition above about 25%
# TLR9-MyD88 block = inhibitors of human TLR9-MyD88 binding | Q9NR96+Q99836 | CHO BLA complementation TLR9-MyD88, CCF4 FRET ratio | inhibition, % at 4.98 µM | hit rate 0.21% among 340,000 | AID 504734;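 active = inhibition above the mean over all tested compounds plus 3 SD, cut at about 21% in these data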
# CRFR2-BP antag = antagonists of CRF-binding protein/CRF-R2 receptor complex. AID 588475. hit rate 0.59% among 350,000. inhibition, % at 11.8 µM. HEK293 CRF-R2/CRF-BP, CRF-induced calcium fluorescence;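 active = inhibition of the ligand-induced calcium signal above about 50% at the single tested concentration, limit read from the data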
# HTR2A ag = agonists of mouse serotonin 5-HT2A receptor (HTR2A) | P35363 | CHO-K1 mHTR2A beta-arrestin complementation, luminescence; percent of 30 µM serotonin response | activation, % at 7.6 µM | hit rate 0.66% among 360,000;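 active = activation above a run cutoff, the mean activation of all tested compounds plus 3 SD, cut at about 14% in these data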
# NOD2-RIPK2 inh = blocks binding of human NOD2 to RIPK2; O43353; CHO BLA complementation NOD2-RIPK2, CCF4 ratio; inhibition, % at 4.98 µM; hit rate 0.38% among 360,000; in the data active = inhibition above about 21%
# Target sequence (O43353 whole entry, looked up): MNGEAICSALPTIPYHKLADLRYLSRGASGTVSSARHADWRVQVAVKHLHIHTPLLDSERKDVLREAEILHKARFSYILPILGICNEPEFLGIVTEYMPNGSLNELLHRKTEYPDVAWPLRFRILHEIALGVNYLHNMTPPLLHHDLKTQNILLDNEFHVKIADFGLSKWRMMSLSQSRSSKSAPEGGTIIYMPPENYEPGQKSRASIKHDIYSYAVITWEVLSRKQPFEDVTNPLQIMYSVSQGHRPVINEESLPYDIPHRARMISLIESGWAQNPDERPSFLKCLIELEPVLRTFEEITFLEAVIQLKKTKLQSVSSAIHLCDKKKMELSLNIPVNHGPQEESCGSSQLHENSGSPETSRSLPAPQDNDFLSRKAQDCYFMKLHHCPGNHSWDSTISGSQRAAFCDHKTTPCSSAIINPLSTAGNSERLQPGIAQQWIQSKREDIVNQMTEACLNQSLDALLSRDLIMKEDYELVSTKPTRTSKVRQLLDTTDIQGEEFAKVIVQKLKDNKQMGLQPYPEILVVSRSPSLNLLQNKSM
# Hits are given with their value; i = inactive; nt = no result given. Rows were chosen to be rich in hits. Some 2.4% of all compounds tested hit in one or more screens of this group.
SMILES,ABHD5-PLIN5 inh,TLR4-MyD88 BLA,TLR9-MyD88 block,CRFR2-BP antag,HTR2A ag,NOD2-RIPK2 inh
C[C@H](CO)N1C[C@H](C)[C@@H](CN(C)S(C)(=O)=O)Oc2c(NC(=O)Nc3ccc(C(F)(F)F)cc3)cccc2C1=O,i,nt,i,i,i,i
CCCCN(C(=O)CSc1ncn[nH]1)c1c(N)n(Cc2ccccc2)c(=O)[nH]c1=O,i,nt,i,70,i,i
COC(=O)C1=CN(Cc2ccc(OC)c(OC)c2)C=C(C(=O)OC)C1c1cccc(OC)c1OC,i,nt,i,i,i,i
C=CCNC(=O)/C(C#N)=C/c1ccccc1OCc1ccc(C(=O)OC)cc1,22,i,i,i,i,i
O=C(Nc1nc(-c2ccco2)c(-c2ccco2)s1)C1CC(=O)N(c2ccc3c(c2)OCCO3)C1 (stereo not drawn),33,i,i,i,i,i
CC(=O)c1cc2c(cc1NC(=O)CSc1nnc(C3CC3)n1C)OCO2,i,nt,i,i,i,i
Cc1cc(C)c2sc(N(CCN(C)C)C(=O)c3c(F)cccc3F)nc2c1,i,i,i,i,i,i
COc1cccc(C(=Cc2ccc([N+](=O)[O-])cc2)C(=O)O)c1,i,nt,i,i,i,i
COc1ccc(/C=C\C(=O)O[C@@H]2C(O)C(O[C@@H]3OC(C)[C@H](O[C@@H]4OCC(O[C@H]5O[C@H](CO)[C@@H](O)C(O)C5O)C(O)C4O)C(O)C3O)[C@H](OC(=O)[C@]34CCC(C)(C)C[C@@H]3C3=CCC5[C@@]6(C)CC(O)C(O[C@@H]7OC(CO)C(O)[C@H](O)[C@H]7O)[C@@](C)(C(=O)O)C6CC[C@@]5(C)[C@]3(CO)CC4)O[C@H]2C)cc1 (stereo partly drawn),i,nt,23.9,i,15.9,i
O=C1Nc2cc(C(=O)NCCCN3CCCC3)ccc2S/C1=C\c1ccccc1,i,nt,i,i,i,i
COc1ccc(CNC(=O)c2cc3c(C)nc4ccccc4c3o2)c(OC)c1,i,i,nt,58,i,i
O=C1NC[C@@H](CCCCN2CCN(CCc3ccccc3)C(=O)C2=O)N(CC2CCCCC2)C1=O,i,nt,nt,nt,i,i
COC(=O)C1(C(=O)OC)c2ccccc2N(S(=O)(=O)c2ccc(C)cc2)C1CC(C)=O (stereo not drawn),i,nt,nt,nt,i,i
O=C(NC1CCCCC1)C(c1ccncc1)n1c(=O)c(-c2ccccc2)nc2ccccc21 (stereo not drawn),i,nt,nt,nt,i,i
O=C(CNS(=O)(=O)c1ccc2c(c1)OCCCO2)N1CCN(Cc2ccccc2)CC1,i,nt,i,i,i,i
Cc1cc2nc(-c3ccccc3)c(Cc3ccccc3)n2c(C)c1Br,i,nt,nt,nt,i,i
CC[C@]12c3[nH]c4ccc(OC)cc4c3CCN1C(=O)C(CC(=O)NCCCOC)C[C@@H]2C(=O)N1CCN(C(=O)c2ccco2)CC1 (stereo partly drawn),i,nt,i,53.3,i,i
COc1cccc(CN2CCC2(C)C(=O)Nc2cnc3ccccc3c2)c1F (stereo not drawn),i,nt,nt,nt,i,i
O=C(c1ccco1)N1N=C(c2cccs2)CC1c1ccccc1O (stereo not drawn),i,nt,i,93,i,i
C=CCN(c1ccccc1)S(=O)(=O)c1cccc(C(=O)OCC(=O)NCCOC)c1,i,nt,i,55,i,i
O=C(NCc1ccco1)c1cc(-c2cccs2)nc2ccccc12,i,i,i,i,i,i
CCCCN1C(=N)N([C@@H](CCC)CN2CCC[C@H]2CN2C(N)=NC[C@@H]2Cc2ccccc2)C[C@H]1Cc1ccccc1,i,nt,i,i,i,i
CCCc1cc(=O)[nH]c(SCC(=O)Nc2ccc(OC(F)F)cc2)n1,i,i,i,66,i,i
N#CCSc1nc2sccc2c(=O)n1-c1ccccc1,i,nt,i,74,i,i
Brc1cccc(C2CC(c3ccccc3)n3nnnc3N2)c1 (stereo not drawn),i,i,i,55,i,i

# Screening data from PubChem.
